Experimental data reported in PubChem BioAssay (Tox21).
Results filed as inconclusive are left out. Active and inactive are the calls of the source. Calls come from the whole dose curve; as a rule, active = well fitted curve in the direction sought with a large enough effect in the repeat runs; inconclusive = weak or mixed curves; inactive = no such curve, though single readings can be large; an effect the other way counts as inactive or inconclusive.

Key:
[1] = A CellTox Green Cytotoxicity Assay to monitor cytotoxicity in HEK293 cells - 40 hour (AID 1224871); note: nearly all actives have a fitted effect of over 45% in size
Method in brief: (§1)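 HEK293 cells, 600/well, were preincubated 5 hours and then exposed to compounds at 37 C for up to 40 hours. A cell-impermeant cyanine dye staining dead-cell DNA was read by fluorescence at 0, 8, 16, 24, 32 and 40 h time points.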

[2] = qHTS RealTime-Glo MT Cell Viability Assay in HEK293 cells - 16 hour (AID 1224872); note: top concentration of the series differs between compounds; nearly all actives have a fitted effect of over 50% in size
Method in brief: (§2)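 Nonlytic real-time viability readout: viable cells convert prosubstrate to NanoLuc substrate, giving luminescence proportional to live cell number. HEK293, 600 cells/well, compound added after 5 h, continuous culture at 37 C.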

[3] = qHTS RealTime-Glo MT Cell Viability Assay in HepG2 cells - 8 hour (AID 1224873); note: nearly all actives have a fitted effect of over 55% in size
Method in brief: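 HepG2 cells mixed with RealTime-Glo MT reagents (NanoLuc plus cell-permeant prosubstrate) were seeded at 600 cells/well, incubated 5 h at 37 C/5% CO2, then pinned with compounds in DMSO; nonlytic luminescence tracked viability during 40 h treatment.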

[4] = qHTS RealTime-Glo MT Cell Viability Assay in HEK293 cells - 40 hour (AID 1224874); conditions: RealTime-Glo luminescence; max response: active compounds read low; note: nearly all actives have a fitted effect of over 50% in size
Method in brief: (§3)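 600 cells/well were plated with the nonlytic NanoLuc/prosubstrate reagent, pre-incubated 5 h, then given 23 nL of compound in DMSO. Incubation at 37 C for 40 h, with luminescence from viable-cell-reduced substrate read repeatedly from 0 h.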

[5] = A CellTox Green Cytotoxicity Assay to monitor cytotoxicity in HEK293 cells - 24 hour (AID 1224875); note: series mostly up to about 77 µM; nearly all actives have a fitted effect of over 45% in size
Method in brief: as §1

[6] = A CellTox Green Cytotoxicity Assay to monitor cytotoxicity in HepG2 cells - 16 hour (AID 1224876); note: nearly all actives have a fitted effect of over 45% in size
Method in brief: (§4)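 HepG2 cells, 600/well, preincubated 5 h with CellTox Green dye, then exposed to Tox21 compounds in DMSO at 37 C for up to 40 h. Dead-cell DNA fluorescence read at the indicated time point.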

[7] = qHTS RealTime-Glo MT Cell Viability Assay in HepG2 cells - 32 hour (AID 1224877); note: nearly all actives have a fitted effect of over 55% in size
Method in brief: (§5)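 Luminescence read-out: viable HepG2 cells reduce a prosubstrate to a NanoLuc substrate, giving a signal proportional to live cell number. Reads taken at 0, 8, 16, 24, 32 and 40 h of compound exposure at 37 C.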

[8] = A CellTox Green Cytotoxicity Assay to monitor cytotoxicity in HepG2 cells - 24 hour (AID 1224878); note: nearly all actives have a fitted effect of over 45% in size
Method in brief: as §4

[9] = A CellTox Green Cytotoxicity Assay to monitor cytotoxicity in HepG2 cells - 40 hour (AID 1224879); note: nearly all actives have a fitted effect of over 40% in size
Method in brief: as §4

[10] = qHTS RealTime-Glo MT Cell Viability Assay in HEK293 cells - 0 hour (AID 1224880)
Method in brief: as §3

[11] = A CellTox Green Cytotoxicity Assay to monitor cytotoxicity in HEK293 cells - 32 hour (AID 1224881); note: nearly all actives have a fitted effect of over 40% in size
Method in brief: as §1

[12] = A CellTox Green Cytotoxicity Assay to monitor cytotoxicity in HepG2 cells - 0 hour (AID 1224882); note: nearly all actives have a fitted effect of over 35% in size
Method in brief: as §4

[13] = A CellTox Green Cytotoxicity Assay to monitor cytotoxicity in HepG2 cells - 32 hour (AID 1224883); note: nearly all actives have a fitted effect of over 50% in size
Method in brief: as §4

[14] = A CellTox Green Cytotoxicity Assay to monitor cytotoxicity in HEK293 cells - 8 hour (AID 1224884); note: nearly all actives have a fitted effect of over 35% in size
Method in brief: as §1

[15] = qHTS RealTime-Glo MT Cell Viability Assay in HepG2 cells - 16 hour (AID 1224885); note: nearly all actives have a fitted effect of over 50% in size
Method in brief: as §5

[16] = qHTS RealTime-Glo MT Cell Viability Assay in HEK293 cells - 24 hour (AID 1224886)
Method in brief: as §2

[17] = qHTS RealTime-Glo MT Cell Viability Assay in HEK293 cells - 8 hour (AID 1224887)
Method in brief: as §3

[18] = A CellTox Green Cytotoxicity Assay to monitor cytotoxicity in HEK293 cells - 16 hour (AID 1224888); note: nearly all actives have a fitted effect of over 35% in size
Method in brief: as §1

[19] = qHTS RealTime-Glo MT Cell Viability Assay in HepG2 cells - 0 hour (AID 1224889); note: nearly all actives have a fitted effect of over 50% in size
Method in brief: as §5

[20] = A CellTox Green Cytotoxicity Assay to monitor cytotoxicity in HepG2 cells - 8 hour (AID 1224890); note: nearly all actives have a fitted effect of over 45% in size
Method in brief: as §4
% is set by controls: 0 for no effect and ±100 for the full control effect.

CN(C)[C@@H]1C(=O)C(C(=O)NCN2CCCC2)=C(O)[C@@]2(O)C(=O)C3=C(O)c4c(O)cccc4[C@@](C)(O)C3C[C@@H]12 (some centres undefined)
inactive: Potency [1] | Potency [2] | outcome [3] | max response [4] 7.86% | outcome [5] | outcome [6] | Potency [7] | outcome [8] | Potency [9] | Potency [10] | outcome [11] | Potency [12] | Potency [13] | outcome [14] | outcome [15] | Potency [16] | Potency [17] | outcome [18] | Potency [19]

CC(C)C1CCC(O)CC1 (centres undefined)
inactive: Potency [1] | Potency [2] | outcome [3] | max response [4] 7.59% | outcome [5] | outcome [6] | Potency [7] | outcome [8] | Potency [9] | Potency [10] | outcome [11] | Potency [12] | Potency [13] | outcome [14] | outcome [15] | Potency [16] | Potency [17] | outcome [18] | Potency [19]

CCO[Si](OCC)(OCC)c1ccccc1
inactive: Potency [1] | Potency [2] | outcome [3] | max response [4] 10.1% | outcome [5] | outcome [6] | Potency [7] | outcome [8] | Potency [9] | Potency [10] | outcome [11] | Potency [12] | Potency [13] | outcome [14] | outcome [15] | Potency [16] | Potency [17] | outcome [18] | Potency [19]

CCCCCCCCCCCCCCC(=O)O
inactive: Potency [1] | Potency [2] | outcome [3] | max response [4] 23.9% | outcome [5] | outcome [6] | Potency [7] | outcome [8] | Potency [9] | Potency [10] | outcome [11] | Potency [12] | Potency [13] | outcome [14] | outcome [15] | Potency [16] | Potency [17] | outcome [18] | Potency [19] | outcome [20]

C=C(C)C(=O)OCC1CCCO1 (centres undefined)
inactive: Potency [1] | Potency [2] | outcome [3] | max response [4] 7.57% | outcome [5] | outcome [6] | Potency [7] | outcome [8] | Potency [9] | Potency [10] | outcome [11] | Potency [12] | Potency [13] | outcome [14] | outcome [15] | Potency [16] | Potency [17] | outcome [18] | Potency [19] | outcome [20]

CCOC(=O)C1=NOC(c2ccccc2)(c2ccccc2)C1
inactive: Potency [1] | Potency [2] | outcome [3] | max response [4] 3.23% | outcome [5] | outcome [6] | Potency [7] | outcome [8] | Potency [9] | Potency [10] | outcome [11] | Potency [12] | Potency [13] | outcome [14] | outcome [15] | Potency [16] | Potency [17] | outcome [18] | Potency [19] | outcome [20]

C=CN1CCCCCC1=O
inactive: Potency [1] | Potency [2] | outcome [3] | max response [4] 3.47% | outcome [5] | outcome [6] | Potency [7] | outcome [8] | Potency [9] | Potency [10] | outcome [11] | Potency [12] | Potency [13] | outcome [14] | outcome [15] | Potency [16] | Potency [17] | outcome [18] | Potency [19] | outcome [20]

Cc1ccccc1N=C(N)N=C(N)N
inactive: Potency [1] | Potency [2] | outcome [3] | max response [4] -9.52% | outcome [5] | outcome [6] | Potency [7] | outcome [8] | Potency [9] | Potency [10] | outcome [11] | Potency [12] | Potency [13] | outcome [14] | outcome [15] | Potency [16] | Potency [17] | outcome [18]

CCCO[Si](OCCC)(OCCC)OCCC
inactive: Potency [1] | Potency [2] | outcome [3] | max response [4] 2.55% | outcome [5] | outcome [6] | Potency [7] | outcome [8] | Potency [9] | Potency [10] | outcome [11] | Potency [12] | Potency [13] | outcome [14] | outcome [15] | Potency [16] | Potency [17] | outcome [18] | Potency [19] | outcome [20]

COCCOCC(OC)OC
inactive: Potency [1] | Potency [2] | outcome [3] | max response [4] -1.01% | outcome [5] | outcome [6] | Potency [7] | outcome [8] | Potency [9] | Potency [10] | outcome [11] | Potency [12] | Potency [13] | outcome [14] | outcome [15] | Potency [16] | Potency [17] | outcome [18] | Potency [19] | outcome [20]

CCC(C(=O)NC(=O)NC(C)=O)c1ccccc1 (centres undefined)
inactive: Potency [1] | Potency [2] | outcome [3] | max response [4] -7.54% | outcome [5] | outcome [6] | Potency [7] | outcome [8] | Potency [9] | Potency [10] | outcome [11] | Potency [12] | Potency [13] | outcome [14] | outcome [15] | Potency [16] | Potency [17] | outcome [18] | Potency [19]

[Ca+2]
inactive: Potency [1] | Potency [2] | outcome [3] | max response [4] 5.91% | outcome [5] | outcome [6] | Potency [7] | outcome [8] | Potency [9] | Potency [10] | outcome [11] | Potency [12] | Potency [13] | outcome [14] | outcome [15] | Potency [16] | Potency [17] | outcome [18] | Potency [19] | outcome [20]

CC/C=C\CCOC(C)OCC (centres undefined)
inactive: Potency [1] | Potency [2] | outcome [3] | max response [4] 3.36% | outcome [5] | outcome [6] | Potency [7] | outcome [8] | Potency [9] | Potency [10] | outcome [11] | Potency [12] | Potency [13] | outcome [14] | outcome [15] | Potency [16] | Potency [17] | outcome [18] | Potency [19] | outcome [20]

O=C(O)CCSCCC(=O)O
inactive: Potency [1] | Potency [2] | outcome [3] | max response [4] 0.716% | outcome [5] | outcome [6] | Potency [7] | outcome [8] | Potency [9] | Potency [10] | outcome [11] | Potency [12] | Potency [13] | outcome [14] | outcome [15] | Potency [16] | Potency [17] | outcome [18] | Potency [19] | outcome [20]
